The values below come from PubChem BioAssay (Tox21).

Results filed as inconclusive are left out. A call without a number means that no potency is given here. The source made the active and inactive calls. Calls follow the shape of the dose curve; as a rule, active = well fitted activation curve with a large enough effect in the repeat runs; inconclusive = weak or mixed curves; inactive = no such curve, though single readings can be large or run the other way.
Potency is read from the fitted curve at half-maximal effect.

A short description of this assay: qHTS assay for small molecules that induce genotoxicity in human embryonic kidney cells expressing luciferase-tagged ATAD5 (AID 651632). Also: nearly all actives have a fitted effect of over 15% in size. The following applies: HEK293T ATAD5-luciferase induction, 16 h; series mostly up to 83.3 µM. The text has this:
U.S. Tox21 Program National Center for Advancing Translational Sciences [NCATS] NIH Chemical Genomics Center [NCGC] U.S. Environmental Protection Agency [EPA] National Institutes of Environmental Health Sciences [NIEHS] National Toxicology Program [NTP] U.S. Food and Drug Administration [FDA] Tox21 Assay Overview: As cancer cells divide rapidly and during every cell division they need to duplicate their genome by DNA replication. The failure to do so results in the cancer cell death. Based on this concept, many chemotherapeutic agents were developed but have limitations such as low efficacy and severe side effects etc. A new cell based assay was developed to find the compounds that effectively block DNA replication either by directly damaging DNA or by inhibiting other cellular mechanisms. Enhanced Level of Genome Instability Gene 1 (ELG1; human ATAD5) protein levels increase in response to various types of DNA damage. Using a luciferase reporter-gene tagged with ATAD5, a cell-based assay [developed by Kyungjae Myung, NHGRI, NIH] was used to measure the induction of ATAD5 in human embryonic kidney cells (HEK293T). So, increase in luciferase activity can be used to identify the compounds that cause genetic stress.
Tox21 Assay Protocol Summary: For genotoxicity screening, 2,000 cells in 5 uL/well were dispensed into white, solid-bottom 1536-well plates using a Multidrop Combi (Thermo Scientific) dispenser. Following transfer of 23 nL compound or DMSO vehicle by a pin tool, the plates were incubated 16 hr at 37C and 5% CO2. 5 ul Amplite (AAT Bioquest, Inc.) was then added to each plate and following 30 min incubation at room temperature, luciferase activity was quantified on a ViewLux CCD-based plate reader.
In general terms: qHTS replaces the single test concentration by a dilution series.
On to `Oc1ccc(-c2ccccc2)cc1`, for which the Potency entry is “inactive”.
Take `NNC(=S)NN`: the Potency result was “inactive”.
To `CCCCCCOC(=O)c1ccccc1C(=O)OCCCCCC` belongs “inactive”; to `Cc1c(COC(=O)[C@@H]2[C@H](/C=C(\Cl)C(F)(F)F)C2(C)C)cccc1-c1ccccc1`, “inactive”; to `COc1ccc(C(CN(C)C)C2(O)CCCCC2)cc1` (stereo not given), “inactive”.
Consider `Oc1cc(Cl)ccc1Cl`, for which the Potency entry was “inactive”.
To `CCCCOCCOP(=O)(OCCOCCCC)OCCOCCCC` belongs “inactive”; to `Oc1cc(Cl)c(Cl)cc1Cl`, “inactive”.
For the compound `NNC(N)=S`, the Potency result was “inactive”.
Regarding `Nn1cnnc1`, the Potency entry was “inactive”.
As for `CCC(=O)O[C@H]1CC[C@H]2[C@@H]3CCC4=CC(=O)CC[C@]4(C)[C@H]3CC[C@]12C`, the entry is “inactive”.
As for `C=CC(=O)OCCO`, the entry is “inactive”.
With `CC(C)NC(C)C`, the Potency entry is “inactive”.
As for `CC(C)Oc1cc(-n2nc(C(C)(C)C)oc2=O)c(Cl)cc1Cl`, the entry is “inactive”; as for `O=P(Oc1ccccc1)(Oc1ccccc1)Oc1ccccc1`, “inactive”.
As for `Nc1cccnc1`, the entry is “inactive”; as for `O=C(O)C(F)(F)C(F)(F)C(F)(F)C(F)(F)C(F)(F)C(F)(F)C(F)(F)F`, “inactive”; as for `CCCCN(CCCC)N=O`, “inactive”.
Regarding `N#Cc1cc(Br)c(O)c(Br)c1`, the Potency result is “inactive”.
As for `Cc1ccc(OP(=O)(Oc2ccc(C)cc2)Oc2ccc(C)cc2)cc1`, the entry is “inactive”; as for `O=C(CCl)c1ccccc1`, 68.6 µM (active).
To `O=C1C=CC(=O)C=C1` belongs “inactive”; to `COP(=O)(OC)OC`, “inactive”; to `CC(O)CCO` (stereo not given), “inactive”.
In the case of `c1cc(OCC2CO2)ccc1Cc1ccc(OCC2CO2)cc1` (stereo not given), the Potency entry was “inactive”.
As for `OCC(O)CO`, the entry is “inactive”; as for `O=c1oc2ccccc2c(O)c1C(CC(O)c1ccc(-c2ccc(Br)cc2)cc1)c1ccccc1` (stereo not given), “inactive”.
To `C#C[C@]1(O)CC[C@H]2[C@@H]3CCC4=CC(=O)CC[C@]4(C)[C@H]3CC[C@@]21C` belongs “inactive”; to `CNC(=O)Oc1cccc2c1OC(C)(C)O2`, “inactive”.
As for `O=S(=O)(Oc1ccc(Cl)cc1)c1ccc(Cl)cc1`, the entry is “inactive”.
Consider `N#CC(Br)Br`, for which the Potency entry was “inactive”.
To `O=Cc1ccco1` belongs “inactive”; to `CCOP(=S)(OCC)O/N=C(\C#N)c1ccccc1`, “inactive”; to `CN(C)C(=O)Nc1ccc(Cl)cc1`, “inactive”.
Take `Cc1cccc(N)c1N`: the Potency entry is “inactive”.
On to `CCC(C)(c1ccc(O)cc1)c1ccc(O)cc1`, for which the Potency entry was “inactive”.
For the compound `O=C(Nc1ccc(Br)cc1)c1cc(Br)cc(Br)c1O`, the Potency result is “inactive”.
As for `CC(C)(c1cc(Cl)c(O)c(Cl)c1)c1cc(Cl)c(O)c(Cl)c1`, the entry is “inactive”.
As for `CC(C)C(=O)OCC(C)(C)C(OC(=O)C(C)C)C(C)C` (stereo not given), the entry is “inactive”; as for `C=C(C)[C@H]1Cc2c(ccc3c2O[C@@H]2COc4cc(OC)c(OC)cc4[C@@H]2C3=O)O1`, “inactive”.
